# Assay results from PubChem BioAssay (NCI).
# Values joined by “and” are separate entries in the source; they are usually repeats but may differ in a detail not shown here. Identical values can stand only once. The panel holds about 83,000 compounds, 20% with a hit somewhere; the sample as a whole holds those more often.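 96-well plates, one dose, 48 hours. Percent growth reported; active if below 10.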 Values without a mark were called inactive. Active and inactive are the calls of the source.
# Columns and labels:
# Assay in all cases: NCI-60 one-dose screen, 48 h (100 = growth as untreated, 0 = no growth, -100 = all killed)
# Conditions in all cases: 10 µM unless noted
# [1] = test system: SR leukemia
# [2] = test system: RPMI-8226 leukemia
# [3] = test system: OVCAR-8 ovarian
# [4] = test system: OVCAR-5 ovarian
# [5] = test system: OVCAR-4 ovarian
# [6] = test system: SK-OV-3 ovarian
# [7] = test system: IGROV1 ovarian
# [8] = test system: OVCAR-3 ovarian
# [9] = test system: HS 578T breast
# [10] = test system: NCI/ADR-RES ovarian
SMILES,growth [1],growth [2],growth [3],growth [4],growth [5],growth [6],growth [7],growth [8],growth [9],growth [10]
O=C1OCC2=C1C(c1cccc([N+](=O)[O-])c1)c1cc3c(cc1N2CCO)CCC3 (stereo not given),15.2%,17%,5.88% (active),43.5%,40%,27%,25.9%,-1.17% (active),21.9%,3.57% (active)
N#Cc1c(N)nnn1Cc1cc(=O)oc2ccc(O)cc12,95.3%,94.1%,100%,106%,110%,112%,112%,113%,99%,111%
CCCCC1COc2cccc3c2N1C=C/C3=C\C(=O)N(C)c1cccc(Cl)c1 (stereo not given),94.9%,92.3%,97.1%,102%,72.8%,95.3%,103%,96.4%,99.8%,97.7%
O=C(O)c1ccccc1Cc1ccc(F)c2ccccc12,107% and 100%,110% and 96.2%,101% and 102%,112% and 96.7%,110% and 96.6%,102% and 122%,113% and 119%,98.6% and 108%,95% and 103%,114% and 110%
O=C(CCN1CCOCC1)Nc1cccc(-n2cc(-c3ccncc3)c(-c3ccc(Cl)c(O)c3)n2)c1,16.8%,17.1%,39.5%,62.2%,66.5%,25.1%,51.8%,14.3%,7.21% (active),21.5%
N#Cc1cc(-c2ccnc(Nc3ccc(NC(=O)CCl)cc3)n2)ccc1N1CCCC1,1.78% (active),-24.3% (active),6.56% (active),-9.19% (active),-20.8% (active),-48.6% (active),-1.3% (active),-46% (active),12.6%,10.9%
Nc1n[nH]c2cccc(C#Cc3cccc(C(=O)Nc4ccc(CN5CCOCC5)c(C(F)(F)F)c4)c3)c12,36.1%,16.4%,12.5%,41.2%,47.2%,88.8%,18.6%,60.5%,29.5%,18.4%
CN1CCN(CCCN2c3ccccc3Sc3ccc(Cl)cc32)CC1,74.7%,76.3% and 92.3%,84.8% and 85.4%,94.4%,68.4% and 81.1%,99%,54.5%,93.9% and 81.3%,66.8% and 60.3%,69% and 83.2%
COc1ccc(/C=C/C(=O)c2cc3c(N)c(C(=O)Nc4ccccc4)sc3nc2C)cc1,23.4%,-13.3% (active),3.29% (active),39.3%,49.3%,33%,31%,-16.6% (active),14.6%,2.9% (active)
Cc1ccc(Nc2nc(-c3cc(O)c(C)c(C)c3O)cs2)cc1,70.3%,77.5%,84.1%,109%,105%,105%,92.9%,104%,97.9%,73%
COc1cc(CO)cc2cc3ccccc3nc12,96%,101%,101%,106%,107%,109%,106%,110%,108%,111%
[2H]C([2H])([2H])Oc1cc(F)ccc1/C=C/C(=O)/C=C(/C=C/c1ccc(F)cc1OC([2H])([2H])[2H])OB(F)F,41.7%,3.53% (active),4.99% (active),104%,17.5%,101%,12%,10.5%,46.3%,1.89% (active)
